Measurements taken from PubChem BioAssay AID1159580 (chemical genetic matrix, 2015).
Values joined by “and” are separate entries in the source; they are usually repeats but may differ in a detail not shown here. Equal entries are not always repeated. Hit rate of the full screen: of about 5,500 compounds, about 2,000 (36%) were called active. Inconclusive results (about 18%) are left out. No stated cut-off is given here; in the data, active means normalized growth mostly below about 0.91 (no sharp cut-off); inconclusive means no clear call, values can overlap the other calls; inactive means mostly above about 0.92. The list shows a part of the results.

Assay: chemical genetic growth profiling, strain panel (AID 1159580);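 further: tested at 20 µM; growth read once vehicle control cultures reached saturation at 30 °C; 1 = growth at the plate median or of vehicle wells; lower values mean less growth of the strain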
Details: growth OD

Measured: normalized growth

O=C(O)c1cc2cc(Cc3cccnc3)ccc2o1
inactive: S. cerevisiae deletion strains, locus YAL013W, strain DEP1, hits give low values 1.02 | S. cerevisiae deletion strains, locus YAL040C, strain CLN3, hits give low values 0.986 | S. cerevisiae deletion strains, locus YBR021W, strain FUR4, hits give low values 1 | S. cerevisiae deletion strains, locus YBR229C, strain ROT2, hits give low values 1.01 | S. cerevisiae deletion strains, locus YCL029C, strain bik1, hits give low values 0.995 | S. cerevisiae deletion strains, locus YCL061C, strain MRC1 (second series), hits give low values 1.01 | S. cerevisiae deletion strains, locus YDL035C, strain GPR1, hits give low values 0.994 | S. cerevisiae deletion strains, locus YDL074C, strain BRE1, hits give low values 0.995 | S. cerevisiae deletion strains, locus YDL101C, strain DUN1, hits give low values 1.01 | S. cerevisiae deletion strains, locus YDL134C, strain PPH21, hits give low values 0.993 | S. cerevisiae deletion strains, locus YDL185W, strain tfp1, hits give low values 0.994 | S. cerevisiae deletion strains, locus YDL192W, strain arf1, hits give low values 1 | S. cerevisiae deletion strains, locus YDR101C, strain arx1, hits give low values 1.02 | S. cerevisiae deletion strains, locus YDR162C, strain NBP2, hits give low values 1 | S. cerevisiae deletion strains, locus YDR318W, strain mcm21, hits give low values 0.986 | S. cerevisiae deletion strains, locus YDR363W, strain ESC2, hits give low values 1.01 | S. cerevisiae deletion strains, locus YDR388W, hits give low values 0.989 | S. cerevisiae deletion strains, locus YDR502C, strain sam2, hits give low values 0.996 | S. cerevisiae deletion strains, locus YEL061C, strain CIN8, hits give low values 1 | S. cerevisiae deletion strains, locus YER002W, strain NOP16, hits give low values 0.99 | S. cerevisiae deletion strains, locus YER110C, hits give low values 0.995 | S. cerevisiae deletion strains, locus YER155C, strain BEM2, hits give low values 1.01 | S. cerevisiae deletion strains, locus YER167W, strain BCK2, hits give low values 1 | S. cerevisiae deletion strains, locus YGL078C, strain dbp3, hits give low values 0.991 | S. cerevisiae deletion strains, locus YGL086W, strain mad1, hits give low values 0.998 | S. cerevisiae deletion strains, locus YGL248W, strain PDE1, hits give low values 1 | S. cerevisiae deletion strains, locus YGR135W, strain pre9, hits give low values 1.01 | S. cerevisiae deletion strains, locus YGR229C, strain SMI1, hits give low values 1.05 | S. cerevisiae deletion strains, locus YGR252W, strain gcn5, hits give low values 0.92 | S. cerevisiae deletion strains, locus YHR030C, strain SLT2, hits give low values 0.997 | S. cerevisiae deletion strains, locus YHR079C, strain IRE1 (second series), hits give low values 0.985 | S. cerevisiae deletion strains, locus YHR094C, strain hxt1, hits give low values 0.995 | S. cerevisiae deletion strains, locus YHR129C, strain ARP1, hits give low values 0.997 | S. cerevisiae deletion strains, locus YHR200W, strain rpn10, hits give low values 0.994 | S. cerevisiae deletion strains, locus YIL066C, strain RNR3, hits give low values 1.01 | S. cerevisiae deletion strains, locus YIL073C, strain SPO22, hits give low values 1.01 | S. cerevisiae deletion strains, locus YIL125W, strain kgd1, hits give low values 0.999 | S. cerevisiae deletion strains, locus YIR030C, strain dcg1, hits give low values 0.995 | S. cerevisiae deletion strains, locus YJL095W, strain BCK1, hits give low values 1.01 | S. cerevisiae deletion strains, locus YJL134W, strain LCB3, hits give low values 1 | S. cerevisiae deletion strains, locus YJL168C, strain set2, hits give low values 0.991 | S. cerevisiae deletion strains, locus YJL187C, strain SWE1 (second series), hits give low values 1.01 | S. cerevisiae deletion strains, locus YJR043C, strain POL32, hits give low values 1.02 | S. cerevisiae deletion strains, locus YJR075W, strain HOC1, hits give low values 1.01 | S. cerevisiae deletion strains, locus YKL009W, strain mrt4, hits give low values 0.983 | S. cerevisiae deletion strains, locus YKL068W, hits give low values 0.992 | S. cerevisiae deletion strains, locus YKL085W, strain MDH1 (second series), hits give low values 0.999 | S. cerevisiae deletion strains, locus YKL085W, strain MDH1, hits give low values 0.999 | S. cerevisiae deletion strains, locus YKL190W, strain CNB1, hits give low values 1.01 | S. cerevisiae deletion strains, locus YKR001C, strain vps1, hits give low values 0.997 | S. cerevisiae deletion strains, locus YLR039C, strain RIC1, hits give low values 1.01 | S. cerevisiae deletion strains, locus YLR058C, strain SHM2, hits give low values 1.01 | S. cerevisiae deletion strains, locus YLR102C, strain apc9, hits give low values 0.991 | S. cerevisiae deletion strains, locus YLR262C, strain YPT6, hits give low values 1.03 | S. cerevisiae deletion strains, locus YLR268W, strain sec22, hits give low values 0.986 | S. cerevisiae deletion strains, locus YLR330W, strain CHS5, hits give low values 1.01 | S. cerevisiae deletion strains, locus YLR342W, strain FKS1 (second series), hits give low values 0.988 | S. cerevisiae deletion strains, locus YLR371W, strain rom2, hits give low values 0.988 | S. cerevisiae deletion strains, locus YLR418C, strain cdc73, hits give low values 0.975 | S. cerevisiae deletion strains, locus YML016C, strain PPZ1, hits give low values 1 | S. cerevisiae deletion strains, locus YML032C, strain rad52, hits give low values 0.995 | S. cerevisiae deletion strains, locus YML124C, strain tub3, hits give low values 0.994 | S. cerevisiae deletion strains, locus YMR078C, strain ctf18, hits give low values 0.995 | S. cerevisiae deletion strains, locus YMR223W, strain ubp8, hits give low values 0.995 | S. cerevisiae deletion strains, locus YMR263W, strain SAP30, hits give low values 1 | S. cerevisiae deletion strains, locus YMR307W, strain GAS1, hits give low values 0.967 and 0.989 | S. cerevisiae deletion strains, locus YNL067W, strain RPL9B, hits give low values 1 | S. cerevisiae deletion strains, locus YNL153C, strain GIM3, hits give low values 1.02 | S. cerevisiae deletion strains, locus YNL175C, strain NOP13, hits give low values 1 | S. cerevisiae deletion strains, locus YNL197C, strain WHI3, hits give low values 1.02 | S. cerevisiae deletion strains, locus YNL224C, strain SQS1, hits give low values 1.02 | S. cerevisiae deletion strains, locus YNL233W, strain BNI4, hits give low values 1 | S. cerevisiae deletion strains, locus YNL250W, strain rad50, hits give low values 0.989 | S. cerevisiae deletion strains, locus YNL271C, strain bni1, hits give low values 0.999 | S. cerevisiae deletion strains, locus YNL298W, strain CLA4, hits give low values 0.981 | S. cerevisiae deletion strains, locus YNL307C, strain MCK1, hits give low values 0.995 | S. cerevisiae deletion strains, locus YNR052C, strain pop2, hits give low values 0.99 | S. cerevisiae deletion strains, locus YOL006C, strain TOP1, hits give low values 1.04 | S. cerevisiae deletion strains, locus YOL012C, strain htz1 1.18 | S. cerevisiae deletion strains, locus YOL147C, strain pex11, hits give low values 0.995 | S. cerevisiae deletion strains, locus YOR061W, strain CKA2, hits give low values 1.01 | S. cerevisiae deletion strains, locus YOR069W, strain VPS5, hits give low values 1 | S. cerevisiae deletion strains, locus YOR083W, strain WHI5 (second series), hits give low values 1.03 | S. cerevisiae deletion strains, locus YOR136W, strain idh2, hits give low values 0.997 | S. cerevisiae deletion strains, locus YOR144C, strain elg1, hits give low values 0.995 | S. cerevisiae deletion strains, locus YOR184W, strain ser1, hits give low values 0.988 | S. cerevisiae deletion strains, locus YOR316C, strain cot1, hits give low values 0.992 | S. cerevisiae deletion strains, locus YPL055C, strain LGE1, hits give low values 1.03 and 1.01 | S. cerevisiae deletion strains, locus YPL241C, strain CIN2, hits give low values 1.01 | S. cerevisiae deletion strains, locus YPR119W, strain clb2, hits give low values 0.992 | S. cerevisiae deletion strains, locus YPR141C, strain kar3, hits give low values 0.996 | S. cerevisiae deletion strains, locus YPR163C, strain tif3, hits give low values 0.993 | S. cerevisiae deletion strains, locus YPR167C, strain met16, hits give low values 0.991 | S. cerevisiae deletion strains, strain wtn01, hits give low values 0.986 | S. cerevisiae strains, strain wild type, hits give low values 1
